Data reported in PubChem BioAssay (Tox21).
Records with an inconclusive call do not appear. A call without a number means that no potency is given here. A number with no mark means an inactive call. Activity calls are given as the source filed them. Calls come from the whole dose curve.
Potency is the fitted concentration of half-maximal effect.

The molecules below were run against 5-hydroxytryptamine receptor 2A (Homo sapiens) (UniProt P28223) (assay: 5-hydroxytryptamine receptor 2A (HTR2A) small molecule agonists, cell-based qHTS assay (AID 1963587; note: nearly all actives have a fitted effect of over 30% in size)). Conditions: HTR2A-CHO cells, calcium flux fluorescence, agonist mode; series mostly up to 76.8 µM.
Chain of 5-hydroxytryptamine receptor 2A (Homo sapiens) (P28223 whole entry, looked up): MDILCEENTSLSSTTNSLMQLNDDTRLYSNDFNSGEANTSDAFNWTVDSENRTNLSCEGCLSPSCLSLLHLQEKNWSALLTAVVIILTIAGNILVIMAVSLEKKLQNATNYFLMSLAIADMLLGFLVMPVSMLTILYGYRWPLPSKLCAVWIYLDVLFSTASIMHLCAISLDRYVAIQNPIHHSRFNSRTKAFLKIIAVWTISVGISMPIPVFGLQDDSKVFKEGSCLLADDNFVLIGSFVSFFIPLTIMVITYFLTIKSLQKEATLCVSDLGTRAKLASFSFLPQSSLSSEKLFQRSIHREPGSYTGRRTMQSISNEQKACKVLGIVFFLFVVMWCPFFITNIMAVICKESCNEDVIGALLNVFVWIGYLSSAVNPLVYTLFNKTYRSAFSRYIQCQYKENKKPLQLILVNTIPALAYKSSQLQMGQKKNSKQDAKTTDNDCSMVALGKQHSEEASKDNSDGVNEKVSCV
From the text: National Center for Advancing Translational Sciences [NCATS]
Division of Preclinical Innovation [DPI]
U.S. Environmental Protection Agency [EPA]
National Institutes of Environmental Health Sciences [NIEHS]
National Toxicology Program [NTP]
U.S. Food and Drug Administration [FDA]
The HTR2A receptor is a subtype of the 5-HT2 receptor that belongs to the serotonin receptor family and is a G protein-coupled receptor (GPCR). The HTR2A-CHO cell line stably expressing human 5-hydroxytryptamine receptor 2A (HTR2A) can be used for screening agonists of interactions between 5-HT2 and its ligands. The HTR2A-CHO calcium flux assay is a homogeneous fluorescence-based assay for detecting the intracellular calcium level using FDSS kinetic plate reader system.
HTR2A-CHO cells were dispensed at 2000 cells/3uL/well in 1536-well black-clear bottom plates using a Multidrop Dispenser. After the assay plates were incubated at a 37 C/5% CO2 incubator for 18 h, 3 uL of Dye Loading Buffer was transferred to the assay plate by a Flying Reagent Dispenser. The assay plates were incubated at 37 C for 1h. For agonist mode, 23 nL of compounds dissolved in DMSO, positive controls or DMSO only was transferred to the assay plate by a pin tool. The fluorescence intensity in the plates was measured using FDSS 7000EX kinetic plate reader for 2 min at 1 sec intervals.
In the case of CCc1nn(CCCN2CCN(c3cccc(Cl)c3)CC2)c(=O)n1CCOc1ccccc1, the Potency is reported as “inactive”.
For CCCCCCCCCc1ccc(OCCOCCO)cc1, the Potency was 20.5 µM (active).
With NC(=O)Nc1nc2ccccc2[nH]1 the Potency was “inactive”.
COc1cc(C(C)C)c2c(c1)S(=O)(=O)N(COc1cc(=O)n3cccc(OCCN4CCCCC4)c3n1)C2=O gave an activation of -1.78% [at 15.9 µM].
For C#Cc1cccc(Nc2ncnc3cc(OCCOC)c(OCCOC)cc23)c1, the Potency was “inactive”.
CCc1ccc(C(c2ccc(CC)cc2)C(Cl)Cl)cc1 was tested, and the Potency was “inactive”.
For CCCC(=O)OC[C@@H](OC(=O)CCC)[C@@H](OC(=O)CCC)[C@H](Cn1c2nc(=O)[nH]c(=O)c-2nc2cc(C)c(C)cc21)OC(=O)CCC, the Potency was 23.9 µM (active).
For CCCCCCCCCCCCN(CCCCCCCCCCCC)CCCCCCCCCCCC, the Potency was “inactive”.
O=C(O)c1ccccc1Nc1cc(Cl)ccc1C(=O)O showed an activation of -3.1% [at 15.9 µM].
For OC1CCCCC1c1ccccc1 (stereo not given), the Potency was “inactive”.
For Cc1nc(Nc2ncc(C(=O)Nc3c(C)cccc3Cl)s2)cc(N2CCN(CCO)CC2)n1, the Potency was “inactive”.
Cc1[nH]nc2c1N=C(c1ccccc1Cl)c1cc([N+](=O)[O-])ccc1N2 was tested, and the Potency was “inactive”.
In the case of NC(=O)n1c(O)c(C(=O)c2cccs2)c2cc(Cl)ccc21, the Potency is reported as “inactive”.
With Cc1cccc(Nc2ccccc2)c1 the Potency was “inactive”.
With CCCN(C1CCN(C(=O)C2CCNCC2)CC1)[C@@H]1CCc2ccc(OC)cc2C1 the Potency was 17.4 µM (active).
Molecule O=C(O)CN(CCN(CC(=O)O)CC(=O)O)CC(=O)O has an activation of -0.659% [at 2.65 µM].
In the case of CC(CN(CCN(CC(C)OCCO)CC(C)OCCO)CC(C)OCCO)OCCO (stereo not given), the Potency is reported as “inactive”.
For NCc1cccc(C2CCN(C(=O)c3ccc(C#Cc4ccccc4F)o3)CC2)c1, the Potency was 21.9 µM (active).
For CCCCOc1ccc(CC(=O)NO)cc1, the Potency was “inactive”.
In the case of OC/C=C/c1ccccc1, the Potency is reported as “inactive”.
With CCc1cc(C2=C(C(=O)O)N(c3ccccc3C(F)(F)F)S(=O)(=O)c3ccccc32)cc2c1OCO2 the Potency was “inactive”.
With CC1(C)C(=O)NC(=O)N1CO the Potency was “inactive”.
With Cc1cc(CCN2CCN(c3nsc4ccccc34)CC2)cc2c1NC(=O)CC2(C)C the Potency was “inactive”.
With Nc1cc(N)cc(C(=O)O)c1 the Potency was “inactive”.
With CCC(C)OC(C)CC (stereo not given) the Potency was “inactive”.
C=C(C)C(=O)OCC(O)COc1ccc(C(C)(C)c2ccc(OCC(O)COC(=O)C(=C)C)cc2)cc1 (stereo not given) was tested, and the Potency was “inactive”.
COC(Cc1ccccc1)OC was tested, and the Potency was “inactive”.
With Cc1cc2nc(N)sc2cc1C the Potency was “inactive”.
In the case of CCC1OCC(COc2ccc(Oc3ccccc3)cc2)O1 (stereo not given), the Potency is reported as “inactive”.
With COC(=O)c1cc(Cl)ccc1[N+](=O)[O-] the Potency was “inactive”.
For NC(N)=NN=C(/C=C/c1ccc([N+](=O)[O-])o1)/C=C/c1ccc([N+](=O)[O-])o1, the Potency was “inactive”.
For CCNCCO, the Potency was “inactive”.
In the case of C=CC(C)(CCC=C(C)C)OC(=O)CC(C)C (stereo not given), the Potency is reported as “inactive”.
CNCCCCOc1ccccc1Cc1ccccc1 was tested, and the Potency was 10.7 µM (active).
Cc1c(-c2ccc(O)cc2)n(Cc2ccc(OCCN3CCCCCC3)cc2)c2ccc(O)cc12 was tested, and the Potency was “inactive”.
Oc1ccccc1F was tested, and the Potency was “inactive”.
O=c1c2ccccc2oc2ccccc12 was tested, and the Potency was “inactive”.
In the case of O=CN(CCO)CCO, the Potency is reported as “inactive”.
For CC(C)c1cccc(C(C)C)c1N1C(=O)c2ccc(O)cc2C1=O, the Potency was 43.6 µM (active).
O=C(c1ccccc1)c1ccccc1 was tested, and the Potency was “inactive”.
